# Laboratory results: the supplement of paper PMC11732987, “Enantioselective OTUD7B fragment discovery through chemoproteomics screening and high-throughput optimisation” (Communications Chemistry, 2025)
# A number with no mark means an inactive call.
# Tests used:
# Assay in all cases: log2 ratio of Biotin-Ahx-Ub-VS probe labelling (fragment/DMSO); higher = less target engagement (more negative = stronger competition), active = hit call of the paper (q ≤ 0.05, log2 ratio ≤ -1)
# Settings in all cases: compound concentration: 200 uM; treatment time: 3 h
# [1] = biological target: T1, ALG13 (UniProt Q9NP73)
# T1 sequence (whole entry): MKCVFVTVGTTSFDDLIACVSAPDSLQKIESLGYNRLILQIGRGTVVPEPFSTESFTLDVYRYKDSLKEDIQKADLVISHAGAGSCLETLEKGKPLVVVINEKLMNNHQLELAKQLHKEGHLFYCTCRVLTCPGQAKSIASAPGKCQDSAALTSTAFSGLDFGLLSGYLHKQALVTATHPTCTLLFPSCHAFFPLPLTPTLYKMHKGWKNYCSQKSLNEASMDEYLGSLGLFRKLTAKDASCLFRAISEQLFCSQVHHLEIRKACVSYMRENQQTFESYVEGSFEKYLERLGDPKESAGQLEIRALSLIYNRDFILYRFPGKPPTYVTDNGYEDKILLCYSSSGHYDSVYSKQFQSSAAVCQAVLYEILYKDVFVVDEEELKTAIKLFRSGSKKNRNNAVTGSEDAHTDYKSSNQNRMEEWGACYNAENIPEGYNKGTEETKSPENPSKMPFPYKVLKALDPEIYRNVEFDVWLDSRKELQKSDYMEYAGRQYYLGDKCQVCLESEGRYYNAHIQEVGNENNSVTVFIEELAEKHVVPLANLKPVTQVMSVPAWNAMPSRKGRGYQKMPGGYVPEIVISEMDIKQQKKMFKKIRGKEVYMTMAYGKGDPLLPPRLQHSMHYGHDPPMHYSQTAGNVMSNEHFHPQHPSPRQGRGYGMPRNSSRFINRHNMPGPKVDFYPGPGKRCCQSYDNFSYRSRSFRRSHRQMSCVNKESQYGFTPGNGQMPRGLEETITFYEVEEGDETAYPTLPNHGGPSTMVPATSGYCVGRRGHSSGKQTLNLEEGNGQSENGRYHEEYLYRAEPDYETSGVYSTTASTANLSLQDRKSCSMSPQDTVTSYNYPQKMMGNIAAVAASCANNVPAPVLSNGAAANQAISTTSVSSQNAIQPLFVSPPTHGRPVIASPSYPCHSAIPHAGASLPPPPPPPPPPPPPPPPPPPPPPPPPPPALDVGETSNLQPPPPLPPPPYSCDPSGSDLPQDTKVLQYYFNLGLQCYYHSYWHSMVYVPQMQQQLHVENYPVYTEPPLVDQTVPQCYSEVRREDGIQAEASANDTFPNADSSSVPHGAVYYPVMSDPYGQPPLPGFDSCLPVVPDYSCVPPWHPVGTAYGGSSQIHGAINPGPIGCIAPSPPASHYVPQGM
# In short: (§1)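 HEK293T lysate (495 µg per sample, in Tris/CHAPS/IGEPAL buffer with protease inhibitors) was exposed in triplicate for 3 h to fragment at 200 µM or to vehicle, then to Biotin-Ahx-Ub-VS at 0.5 µM final for 1 h. Labelled DUBs were enriched on NeutrAvidin, digested with LysC and trypsin, and analysed by diaPASEF LC-MS/MS. Spectronaut label-free quantities were normalised to the global median, and values are average log2 ratios of fragment over vehicle from an unpaired t-test. Only proteins with ≥2 unique peptides were used.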
# [2] = biological target: ATXN3 (UniProt P54252)
# Sequence of ATXN3 (P54252 whole entry): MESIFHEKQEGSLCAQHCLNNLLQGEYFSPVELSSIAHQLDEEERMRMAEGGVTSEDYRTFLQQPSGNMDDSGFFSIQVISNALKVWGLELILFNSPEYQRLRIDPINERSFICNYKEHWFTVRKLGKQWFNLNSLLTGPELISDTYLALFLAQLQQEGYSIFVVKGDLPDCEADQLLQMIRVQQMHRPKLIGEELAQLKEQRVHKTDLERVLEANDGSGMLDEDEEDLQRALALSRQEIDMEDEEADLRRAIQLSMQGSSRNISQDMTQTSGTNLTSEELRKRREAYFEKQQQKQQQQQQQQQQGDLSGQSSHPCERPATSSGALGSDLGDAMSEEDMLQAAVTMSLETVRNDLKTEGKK
# In short: as §1
# [3] = biological target: T2, BAP1 (UniProt Q92560)
# T2 sequence (whole entry): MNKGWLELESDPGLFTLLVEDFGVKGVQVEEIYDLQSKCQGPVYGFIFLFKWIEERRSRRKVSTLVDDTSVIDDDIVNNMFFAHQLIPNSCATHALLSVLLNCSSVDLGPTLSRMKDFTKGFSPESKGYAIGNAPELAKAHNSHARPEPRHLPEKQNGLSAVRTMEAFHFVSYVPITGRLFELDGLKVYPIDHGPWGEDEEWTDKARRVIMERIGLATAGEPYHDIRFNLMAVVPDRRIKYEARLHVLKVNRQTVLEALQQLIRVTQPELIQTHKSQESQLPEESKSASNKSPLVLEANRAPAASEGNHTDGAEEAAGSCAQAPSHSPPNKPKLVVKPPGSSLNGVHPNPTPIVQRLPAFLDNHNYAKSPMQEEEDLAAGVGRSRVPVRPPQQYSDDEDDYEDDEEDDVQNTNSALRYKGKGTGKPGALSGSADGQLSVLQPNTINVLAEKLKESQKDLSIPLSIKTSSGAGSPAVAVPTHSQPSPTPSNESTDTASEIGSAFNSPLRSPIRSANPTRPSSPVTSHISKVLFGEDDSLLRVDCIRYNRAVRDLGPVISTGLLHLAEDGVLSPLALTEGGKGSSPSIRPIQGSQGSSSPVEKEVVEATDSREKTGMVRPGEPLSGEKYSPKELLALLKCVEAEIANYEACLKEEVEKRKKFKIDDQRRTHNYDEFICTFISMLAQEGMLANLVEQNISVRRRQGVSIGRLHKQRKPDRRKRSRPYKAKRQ
# In short: as §1
# [4] = biological target: EIF3F (UniProt O00303)
# Sequence of EIF3F (O00303 whole entry): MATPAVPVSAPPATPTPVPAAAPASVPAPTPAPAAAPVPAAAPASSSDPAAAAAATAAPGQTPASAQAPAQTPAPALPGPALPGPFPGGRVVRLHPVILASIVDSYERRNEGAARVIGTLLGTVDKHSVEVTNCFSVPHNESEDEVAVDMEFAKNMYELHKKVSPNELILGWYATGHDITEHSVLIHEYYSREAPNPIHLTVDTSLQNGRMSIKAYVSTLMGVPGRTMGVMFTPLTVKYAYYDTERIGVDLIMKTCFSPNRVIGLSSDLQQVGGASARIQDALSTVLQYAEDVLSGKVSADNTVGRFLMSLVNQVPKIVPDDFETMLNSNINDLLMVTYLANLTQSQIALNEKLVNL
# In short: as §1
# [5] = biological target: EIF3H (UniProt O15372)
# Sequence of EIF3H (O15372 whole entry): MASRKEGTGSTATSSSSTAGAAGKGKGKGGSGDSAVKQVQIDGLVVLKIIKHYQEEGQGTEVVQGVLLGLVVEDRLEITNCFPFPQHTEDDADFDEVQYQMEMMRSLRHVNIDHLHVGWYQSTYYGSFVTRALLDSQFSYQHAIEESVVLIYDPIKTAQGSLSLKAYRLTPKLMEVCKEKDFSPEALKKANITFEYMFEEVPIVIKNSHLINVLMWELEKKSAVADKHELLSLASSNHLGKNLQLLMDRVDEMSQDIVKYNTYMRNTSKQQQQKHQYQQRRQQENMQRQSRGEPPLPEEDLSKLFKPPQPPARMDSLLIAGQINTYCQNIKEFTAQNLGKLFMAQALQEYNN
# In short: as §1
# [6] = biological target: T3, FAM105A (UniProt Q9NUU6)
# T3 sequence (whole entry): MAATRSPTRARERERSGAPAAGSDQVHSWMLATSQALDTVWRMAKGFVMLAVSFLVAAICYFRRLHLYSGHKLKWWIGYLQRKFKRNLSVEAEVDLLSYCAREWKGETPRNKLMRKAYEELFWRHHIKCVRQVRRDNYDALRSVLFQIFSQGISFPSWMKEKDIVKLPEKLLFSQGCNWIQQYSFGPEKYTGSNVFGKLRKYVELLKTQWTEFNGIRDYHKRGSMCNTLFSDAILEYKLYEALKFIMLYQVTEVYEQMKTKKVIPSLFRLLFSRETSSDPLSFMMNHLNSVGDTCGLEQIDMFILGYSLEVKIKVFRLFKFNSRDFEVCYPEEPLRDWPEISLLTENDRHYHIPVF
# In short: as §1
# [7] = biological target: OTUB1 (UniProt Q96FW1)
# Sequence of OTUB1 (Q96FW1 whole entry): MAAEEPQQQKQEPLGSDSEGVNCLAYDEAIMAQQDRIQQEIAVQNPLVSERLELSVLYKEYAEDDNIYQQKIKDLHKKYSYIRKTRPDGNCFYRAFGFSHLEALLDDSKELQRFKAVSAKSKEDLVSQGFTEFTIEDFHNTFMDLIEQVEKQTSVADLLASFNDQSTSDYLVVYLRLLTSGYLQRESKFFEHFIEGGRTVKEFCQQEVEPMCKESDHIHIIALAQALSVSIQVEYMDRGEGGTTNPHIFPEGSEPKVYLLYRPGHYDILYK
# In short: as §1
# [8] = biological target: T4, OTUD4 (UniProt Q01804)
# T4 sequence (whole entry): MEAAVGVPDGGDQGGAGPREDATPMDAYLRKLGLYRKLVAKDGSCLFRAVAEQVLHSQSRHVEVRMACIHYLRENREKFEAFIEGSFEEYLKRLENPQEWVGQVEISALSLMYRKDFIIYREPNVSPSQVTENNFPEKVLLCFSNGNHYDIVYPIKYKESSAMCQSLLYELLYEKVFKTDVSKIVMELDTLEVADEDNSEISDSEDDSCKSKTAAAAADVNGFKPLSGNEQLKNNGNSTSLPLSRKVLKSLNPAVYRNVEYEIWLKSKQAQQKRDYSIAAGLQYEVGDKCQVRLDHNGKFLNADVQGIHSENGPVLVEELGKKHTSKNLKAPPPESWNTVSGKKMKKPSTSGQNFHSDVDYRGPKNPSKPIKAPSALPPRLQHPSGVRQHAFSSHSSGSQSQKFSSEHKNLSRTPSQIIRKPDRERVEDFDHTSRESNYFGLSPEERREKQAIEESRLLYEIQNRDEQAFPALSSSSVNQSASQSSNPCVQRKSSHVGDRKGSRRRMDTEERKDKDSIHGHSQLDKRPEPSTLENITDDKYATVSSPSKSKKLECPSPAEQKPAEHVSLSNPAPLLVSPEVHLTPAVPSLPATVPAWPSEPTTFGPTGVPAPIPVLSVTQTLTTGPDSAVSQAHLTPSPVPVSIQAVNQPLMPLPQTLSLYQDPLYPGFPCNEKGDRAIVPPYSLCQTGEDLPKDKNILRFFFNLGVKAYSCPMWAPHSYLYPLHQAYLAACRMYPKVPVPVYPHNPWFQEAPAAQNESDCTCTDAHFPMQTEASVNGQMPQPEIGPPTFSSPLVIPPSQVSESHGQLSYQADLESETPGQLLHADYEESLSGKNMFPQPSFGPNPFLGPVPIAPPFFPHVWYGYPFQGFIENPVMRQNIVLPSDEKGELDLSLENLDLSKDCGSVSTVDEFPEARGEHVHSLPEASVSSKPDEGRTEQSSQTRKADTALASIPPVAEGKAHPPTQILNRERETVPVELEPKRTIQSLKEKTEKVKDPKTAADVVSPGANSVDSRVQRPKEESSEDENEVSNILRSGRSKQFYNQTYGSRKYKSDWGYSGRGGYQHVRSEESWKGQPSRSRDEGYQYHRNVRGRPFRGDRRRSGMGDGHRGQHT
# In short: as §1
# [9] = biological target: T5, OTUD5 (UniProt Q96G74)
# T5 sequence (whole entry): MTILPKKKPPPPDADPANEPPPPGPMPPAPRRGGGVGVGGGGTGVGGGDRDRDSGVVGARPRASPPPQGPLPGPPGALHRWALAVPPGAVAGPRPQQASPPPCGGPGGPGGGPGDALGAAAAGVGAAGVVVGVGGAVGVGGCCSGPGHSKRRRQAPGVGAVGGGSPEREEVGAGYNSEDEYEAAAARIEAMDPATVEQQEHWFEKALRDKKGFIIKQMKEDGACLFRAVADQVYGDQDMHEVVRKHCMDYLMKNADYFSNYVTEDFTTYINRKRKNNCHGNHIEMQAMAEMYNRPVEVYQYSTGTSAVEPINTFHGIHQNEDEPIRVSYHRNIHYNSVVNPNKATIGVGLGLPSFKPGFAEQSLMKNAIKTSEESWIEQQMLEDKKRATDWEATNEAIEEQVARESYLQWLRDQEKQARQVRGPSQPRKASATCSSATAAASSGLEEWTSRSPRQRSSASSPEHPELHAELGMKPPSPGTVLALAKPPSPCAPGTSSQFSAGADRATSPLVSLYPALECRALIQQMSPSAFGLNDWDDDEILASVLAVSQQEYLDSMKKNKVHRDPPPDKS
# In short: as §1
compound,measurement,setting,value
CN1c2ccccc2C(NC(=O)CCl)CS1(=O)=O (centres undefined),log2 ratio of Biotin-Ahx-Ub-VS probe labelling,[1],-0.325
same,log2 ratio of Biotin-Ahx-Ub-VS probe labelling,[2],-0.142
same,log2 ratio of Biotin-Ahx-Ub-VS probe labelling,[3],-2.33 (active)
same,log2 ratio of Biotin-Ahx-Ub-VS probe labelling,[4],-0.327
same,log2 ratio of Biotin-Ahx-Ub-VS probe labelling,[5],0.0135
same,log2 ratio of Biotin-Ahx-Ub-VS probe labelling,[6],0.147
same,log2 ratio of Biotin-Ahx-Ub-VS probe labelling,[7],-0.0194
same,log2 ratio of Biotin-Ahx-Ub-VS probe labelling,[8],-1.65 (active)
same,log2 ratio of Biotin-Ahx-Ub-VS probe labelling,[9],-0.14
